Measurements as given in the supplement of paper PMC12067926.
Values without a mark were called inactive.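 How the source made its calls: active = growth AUC significantly below the DMSO wells by Dunnett test; inactive = the rest.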

These molecules were tested on Bacillus 1 (Bacillus foraminis) (assay: relative growth (AUC of 72 h growth curve relative to DMSO control, dAUC) (ratio); higher = more growth (less inhibition), active = hit call of the paper). Conditions: 20 µM.
Protocol: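 Environmental bacterial isolates (Iceland stream sediment and Silwood Park soil) and whole stream-sediment communities were grown in LB from a 1:100 dilution with each pesticide at 20 µM (1% DMSO). A600 was read hourly for 72 h and the area under a spline-fitted growth curve (AUC) was computed. dAUC is the mean AUC of 3 biological replicates divided by the mean AUC of the DMSO controls. Significance was tested by Dunnett's test against the DMSO control.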

Row | SMILES | relative growth
1 | CCCC1COC(Cn2cncn2)(c2ccc(Cl)cc2Cl)O1 (stereo not given) | 0.942
2 | CC(C)N1C(=O)N(c2ccccc2)CS/C1=N\C(C)(C)C | 1.04
3 | CS(=O)(=O)NC(=O)c1cc(Oc2ccc(C(F)(F)F)cc2Cl)ccc1[N+](=O)[O-] | 1.04
4 | CCN(CC)c1nc(C)cc(OP(=S)(OC)OC)n1 | 1.03
5 | O=C(NC(=O)c1c(F)cccc1F)Nc1ccc(OC(F)(F)C(F)OC(F)(F)F)c(Cl)c1 (stereo not given) | 0.942
6 | COc1cccc(C(=O)NN(C(=O)c2cc(C)cc(C)c2)C(C)(C)C)c1C | 0.966
7 | CCC(CC)Nc1c([N+](=O)[O-])cc(C)c(C)c1[N+](=O)[O-] | 0.931
8 | CCOc1ccc(C(C)(C)COCc2cccc(Oc3ccccc3)c2)cc1 | 0.954
9 | CCCSP(=O)(OCC)Oc1ccc(Br)cc1Cl (stereo not given) | 1.07
10 | Cc1c(COC(=O)[C@@H]2[C@H](/C=C(\Cl)C(F)(F)F)C2(C)C)cccc1-c1ccccc1 (racemic) | 0.976
11 | COc1cc(C)c(C(=O)c2c(OC)ccc(Br)c2C)c(OC)c1OC | 1.03
12 | O=C(NC(=O)c1c(F)cccc1F)Nc1ccc(Cl)cc1 | 1.05
13 | CCOCN(C(=O)CCl)c1c(C)cccc1CC | 1
14 | CNC(=O)ON=C(C)SC | 0.996
15 | CN/C(=N\[N+](=O)[O-])NCc1cnc(Cl)s1 | 1.03
16 | CC(C)OC(=O)Nc1cccc(Cl)c1 | 1.15
17 | COCC(=O)N(c1c(C)cccc1C)C(C)C(=O)OC (stereo not given) | 1.11
18 | Nc1c(Cl)c(F)nc(OCC(=O)O)c1Cl | 1.02
19 | CNC(=O)c1cc(C#N)cc(C)c1NC(=O)c1cc(Br)nn1-c1ncccc1Cl | 0.935
20 | Cc1cc(C)nc(Nc2ccccc2)n1 | 1.08

Row | SMILES | relative growth
21 | N#Cc1c(Cl)c(Cl)c(Cl)c(C#N)c1Cl | 0.955
22 | COc1ccc(-c2ccccc2)cc1NNC(=O)OC(C)C | 1.03
23 | C/C(=N\C#N)N(C)Cc1ccc(Cl)nc1 | 0.921
24 | COC(=O)N(OC)c1ccccc1COc1ccn(-c2ccc(Cl)cc2)n1 | 1.06
25 | CC(Oc1ccc(Oc2nc3ccc(Cl)cc3o2)cc1)C(=O)O (stereo not given) | 1.02
26 | CCOP(=S)(OCC)Oc1nc(Cl)c(Cl)cc1Cl | 1.07
27 | CCNc1nc(Cl)nc(NC(C)C)n1 | 0.997
28 | Oc1ccc(Cl)cc1Cc1cc(Cl)ccc1O | 0.81
29 | Clc1ccc(C(c2ccc(Cl)cc2)C(Cl)(Cl)Cl)cc1 | 1.06
30 | CO/C=C(/C(=O)OC)c1ccccc1COc1cccc(C(F)(F)F)n1 | 1.05
31 | CNC(=O)Oc1cccc2ccccc12 | 1.05
32 | CC1=NNC(=O)N(/N=C/c2cccnc2)C1 | 1.16
33 | CSc1nc(NC(C)C)nc(NC(C)C)n1 | 0.945
34 | Nc1c([N+](=O)[O-])ccc(Oc2ccccc2)c1Cl | 1.02
35 | CC(C)CC(C)c1sccc1NC(=O)c1cn(C)nc1C(F)(F)F (stereo not given) | 0.959
36 | O=C1C2(Cl)C3(Cl)C4(Cl)C(Cl)(Cl)C5(Cl)C3(Cl)C1(Cl)C5(Cl)C24Cl (stereo not given) | 0.959
37 | CN/C(=N/CC1CCOC1)N[N+](=O)[O-] (stereo not given) | 1.11
38 | N#Cc1c[nH]cc1-c1cccc2c1OC(F)(F)O2 | 0.935
39 | CC1(C)C(C=C(Cl)Cl)C1C(=O)OC(C#N)c1ccc(F)c(Oc2ccccc2)c1 (stereo not given) | 0.94
40 | CCc1cnc(C2=NC(C)(C(C)C)C(=O)N2)c(C(=O)O)c1 (stereo not given) | 1.11
